# The sample as a whole holds a higher share of the strongest signals than the screen did.
# B1: CRT-1 (Homo sapiens), P27797 (protein)
# chain: MLLSVPLLLGLLGLAVAEPAVYFKEQFLDGDGWTSRWIESKHKSDFGKFVLSSGKFYGDEEKDKGLQTSQDARFYALSASFEPFSNKGQTLVVQFTVKHEQNIDCGGGYVKLFPNSLDQTDMHGDSEYNIMFGPDICGPGTKKVHVIFNYKGKNVLINKDIRCKDDEFTHLYTLIVRPDNTYEVKIDNSQVESGSLEDDWDFLPPKKIKDPDASKPEDWDERAKIDDPTDSKPEDWDKPEHIPDPDAKKPEDWDEEMDGEWEPPVIQNPEYKGEWKPRQIDNPDYKGTWIHPEIDNPEYSPDPSIYAYDNFGVLGLDLWQVKSGTIFDNFLITNDEAYAEEFGNETWGVTKAAEKQMKDKQDEEQRLKEEEEDKKRKEEEEAEDKEDDEDKDEDEEDEEDKEEDEEEDVPGQAKDEL
# How the values were obtained:
# Test in all cases: glycan array binding signal (z-score within array); higher = stronger binding
# Settings in all cases: glycan notation: IUPAC condensed, linker removed
# [1] = molecular target: Fuc(a1-2)Gal(b1-4)Fuc(a1-3)]GlcNAc(b1-2)Man(a1-3)[Fuc(a1-2)Gal(b1-4)[Fuc(a1-3)]GlcNAc(b1-2)Man(a1-6)]Man(b1-4)GlcNAc(b1-4)GlcNAc
# In short: (§1)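 Columns mapping to the same glycan were averaged after glycan names were converted to IUPAC-condensed notation. The data come from 3228 arrays in the Consortium for Functional Glycomics database, limited to those with an available protein sequence. Binding is reported as a within-array Z-score averaged across arrays of one protein sequence and across linkers.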
# [2] = molecular target: Fuc(a1-2)Gal(b1-4)GlcNAc(b1-3)[Fuc(a1-3)[Gal(b1-4)]GlcNAc(b1-6)]Gal(b1-4)Glc
# In short: as §1
# [3] = molecular target: Fuc(a1-2)Gal(b1-4)[Fuc(a1-3)]GlcNAc(b1-2)Man(a1-3)[Fuc(a1-2)Gal(b1-4)[Fuc(a1-3)]GlcNAc(b1-2)Man(a1-6)]Man(b1-4)GlcNAc(b1-4)GlcNAc
# In short: as §1
# [4] = molecular target: Fuc(a1-2)Gal6S(b1-3)GlcNAc6S
# In short: as §1
# [5] = molecular target: Fuc(a1-2)[Gal(a1-3)]Gal(b1-3)GlcNAc(b1-3)GalNAc
# In short: as §1
# [6] = molecular target: Fuc(a1-2)[Gal(a1-3)]Gal(b1-4)[Fuc(a1-3)]Glc
# In short: as §1
# [7] = molecular target: Fuc(a1-2)[GalNAc(a1-3)]Gal(b1-4)GlcNAc
# In short: as §1
# [8] = molecular target: Fuc(a1-2)[GalNAc(a1-3)]Gal(b1-4)GlcNAc(b1-2)Man(a1-3)[Fuc(a1-2)[GalNAc(a1-3)]Gal(b1-4)GlcNAc(b1-2)Man(a1-6)]Man(b1-4)GlcNAc(b1-4)GlcNAc
# In short: as §1
# Fuc(a1-3)GlcNAc = molecular target: Fuc(a1-3)GlcNAc
# In short: as §1
# [9] = molecular target: Fuc(a1-3)[Gal3S(b1-4)]GlcNAc
# In short: as §1
# [10] = molecular target: Fuc(a1-3)[Gal3S(b1-4)]GlcNAc6S
# In short: as §1
# Gal(a1-3)Gal(b1-3)GlcNAc = molecular target: Gal(a1-3)Gal(b1-3)GlcNAc
# In short: as §1
# [11] = molecular target: Gal(a1-3)Gal(b1-3)[Fuc(a1-4)]GlcNAc(b1-2)Man(a1-3)[Gal(a1-3)Gal(b1-3)[Fuc(a1-4)]GlcNAc(b1-2)Man(a1-6)]Man(b1-4)GlcNAc(b1-4)GlcNAc
# In short: as §1
# [12] = molecular target: Gal(a1-3)Gal(b1-4)GlcNAc(b1-2)Man
# In short: as §1
# [13] = molecular target: Gal(a1-3)[Gal(a1-4)]Gal(b1-4)GlcNAc
# In short: as §1
# [14] = molecular target: Gal(a1-4)Gal(b1-4)GlcNAc(b1-2)Man(a1-3)[Gal(a1-4)Gal(b1-4)GlcNAc(b1-2)Man(a1-6)]Man(b1-4)GlcNAc(b1-4)GlcNAc
# In short: as §1
# Gal(b1-3)GlcNAc = molecular target: Gal(b1-3)GlcNAc
# In short: as §1
# [15] = molecular target: Gal(b1-3)GlcNAc(b1-2)Man(a1-3)[Gal(b1-3)GlcNAc(b1-2)Man(a1-6)]Man(b1-4)GlcNAc(b1-4)[Fuc(a1-6)]GlcNAc
# In short: as §1
# Gal(b1-3)GlcNAc6S = molecular target: Gal(b1-3)GlcNAc6S
# In short: as §1
# [16] = molecular target: Gal(b1-3)[Fuc(a1-4)]GlcNAc(b1-2)Man(a1-3)[Gal(b1-3)[Fuc(a1-4)]GlcNAc(b1-2)Man(a1-6)]Man(b1-4)GlcNAc(b1-4)GlcNAc
# In short: as §1
# Gal(b1-4)Gal = molecular target: Gal(b1-4)Gal
# In short: as §1
# [17] = molecular target: Gal(b1-4)GlcNAc(b1-3)Gal(b1-3)GlcNAc
# In short: as §1
# [18] = molecular target: Gal(b1-4)GlcNAc(b1-3)Gal(b1-4)GlcNAc(b1-3)Gal(b1-4)GlcNAc(b1-3)Gal(b1-4)GlcNAc(b1-2)Man(a1-3)[Gal(b1-4)GlcNAc(b1-3)Gal(b1-4)GlcNAc(b1-3)Gal(b1-4)GlcNAc(b1-3)Gal(b1-4)GlcNAc(b1-2)Man(a1-6)]Man(b1-4)GlcNAc(b1-4)[Fuc(a1-6)]GlcNAc
# In short: as §1
# [19] = molecular target: Gal(b1-4)GlcNAc(b1-3)Gal(b1-4)GlcNAc(b1-3)Gal(b1-4)GlcNAc(b1-3)Gal(b1-4)GlcNAc(b1-3)Gal(b1-4)GlcNAc(b1-2)Man(a1-3)[Gal(b1-4)GlcNAc(b1-3)Gal(b1-4)GlcNAc(b1-3)Gal(b1-4)GlcNAc(b1-3)Gal(b1-4)GlcNAc(b1-3)Gal(b1-4)GlcNAc(b1-2)Man(a1-6)]Man(b1-4)GlcNAc(b1-4)GlcNAc
# In short: as §1
# [20] = molecular target: Gal(b1-4)GlcNAc(b1-3)[Gal(b1-4)GlcNAc(b1-6)]Gal(b1-4)GlcNAc
# In short: as §1
# [21] = molecular target: Gal(b1-4)GlcNAc(b1-3)[Gal(b1-4)GlcNAc(b1-6)]GalNAc
# In short: as §1
binder,measurement,setting,value
B1,glycan array binding signal (z-score),[1],1.49
same,glycan array binding signal (z-score),[2],0.038
same,glycan array binding signal (z-score),[3],2.15
same,glycan array binding signal (z-score),[4],0.305
same,glycan array binding signal (z-score),[5],-0.073
same,glycan array binding signal (z-score),[6],-0.424
same,glycan array binding signal (z-score),[7],-0.467
same,glycan array binding signal (z-score),[8],0.117
same,glycan array binding signal (z-score),Fuc(a1-3)GlcNAc,2.63
same,glycan array binding signal (z-score),[9],0.572
same,glycan array binding signal (z-score),[10],0.146
same,glycan array binding signal (z-score),Gal(a1-3)Gal(b1-3)GlcNAc,-0.43
same,glycan array binding signal (z-score),[11],0.078
same,glycan array binding signal (z-score),[12],-0.279
same,glycan array binding signal (z-score),[13],0.255
same,glycan array binding signal (z-score),[14],-0.021
same,glycan array binding signal (z-score),Gal(b1-3)GlcNAc,-0.063
same,glycan array binding signal (z-score),[15],0.223
same,glycan array binding signal (z-score),Gal(b1-3)GlcNAc6S,0.611
same,glycan array binding signal (z-score),[16],2.33
same,glycan array binding signal (z-score),Gal(b1-4)Gal,-0.253
same,glycan array binding signal (z-score),[17],-0.342
same,glycan array binding signal (z-score),[18],1.79
same,glycan array binding signal (z-score),[19],1.75
same,glycan array binding signal (z-score),[20],0.487
same,glycan array binding signal (z-score),[21],-0.095

# — the supplement of paper PMC8728848
